Assay results as given in the supplement of paper PMC11732987, “Enantioselective OTUD7B fragment discovery through chemoproteomics screening and high-throughput optimisation” (Communications Chemistry, 2025).

Assays:
Test in all cases: log2 ratio of Biotin-Ahx-Ub-VS probe labelling (fragment/DMSO); higher = less target engagement (more negative = stronger competition), active = hit call of the paper (q ≤ 0.05, log2 ratio ≤ -1)
Conditions in all cases: compound concentration: 200 uM; treatment time: 3 h
USP34 = USP34 (UniProt Q70CQ2)
Method in brief: (§1)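 Average log2 ratios of fragment over vehicle were obtained by unpaired t-test from global-median-normalised Spectronaut label-free quantities. Proteins with ≥2 unique peptides were included. HEK293T lysate (495 µg per sample) was treated in triplicate with fragment at 200 µM or vehicle for 3 h, then with Biotin-Ahx-Ub-VS at 0.5 µM final for 1 h, and labelled DUBs were NeutrAvidin-enriched and run by diaPASEF LC-MS/MS.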

USP36 = target: T1, USP36 (UniProt Q9P275)
T1 sequence (whole entry): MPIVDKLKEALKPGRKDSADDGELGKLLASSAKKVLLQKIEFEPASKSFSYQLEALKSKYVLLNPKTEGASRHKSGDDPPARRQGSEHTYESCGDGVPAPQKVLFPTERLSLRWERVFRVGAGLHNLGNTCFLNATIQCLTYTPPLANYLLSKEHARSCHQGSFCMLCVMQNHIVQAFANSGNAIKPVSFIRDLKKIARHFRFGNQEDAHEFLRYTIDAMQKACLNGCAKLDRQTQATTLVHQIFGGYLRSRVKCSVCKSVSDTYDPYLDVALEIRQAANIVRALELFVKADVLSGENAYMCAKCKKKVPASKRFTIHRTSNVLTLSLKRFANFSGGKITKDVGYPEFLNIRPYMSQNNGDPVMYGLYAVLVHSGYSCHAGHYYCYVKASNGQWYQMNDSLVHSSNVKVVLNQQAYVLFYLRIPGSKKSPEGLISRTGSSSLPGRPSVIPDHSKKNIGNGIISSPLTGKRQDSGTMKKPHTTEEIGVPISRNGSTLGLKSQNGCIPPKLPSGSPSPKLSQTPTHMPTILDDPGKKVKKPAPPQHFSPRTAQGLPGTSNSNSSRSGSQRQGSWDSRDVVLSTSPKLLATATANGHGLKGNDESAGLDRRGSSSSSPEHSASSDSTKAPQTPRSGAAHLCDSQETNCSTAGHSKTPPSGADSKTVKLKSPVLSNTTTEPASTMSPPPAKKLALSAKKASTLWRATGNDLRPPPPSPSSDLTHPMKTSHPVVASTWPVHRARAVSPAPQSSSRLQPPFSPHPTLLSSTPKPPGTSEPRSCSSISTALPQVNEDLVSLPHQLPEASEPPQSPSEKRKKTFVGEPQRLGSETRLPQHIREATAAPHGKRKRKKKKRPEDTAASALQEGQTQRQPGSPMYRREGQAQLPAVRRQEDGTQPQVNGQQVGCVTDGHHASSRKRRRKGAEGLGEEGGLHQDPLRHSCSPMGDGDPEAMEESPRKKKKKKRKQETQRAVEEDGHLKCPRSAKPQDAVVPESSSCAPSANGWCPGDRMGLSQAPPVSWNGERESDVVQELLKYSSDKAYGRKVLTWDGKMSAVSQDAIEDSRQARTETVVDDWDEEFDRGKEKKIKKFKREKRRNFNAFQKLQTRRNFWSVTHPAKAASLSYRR
Method in brief: as §1

USP38 = target: T2, USP38 (UniProt Q8NB14)
T2 sequence (whole entry): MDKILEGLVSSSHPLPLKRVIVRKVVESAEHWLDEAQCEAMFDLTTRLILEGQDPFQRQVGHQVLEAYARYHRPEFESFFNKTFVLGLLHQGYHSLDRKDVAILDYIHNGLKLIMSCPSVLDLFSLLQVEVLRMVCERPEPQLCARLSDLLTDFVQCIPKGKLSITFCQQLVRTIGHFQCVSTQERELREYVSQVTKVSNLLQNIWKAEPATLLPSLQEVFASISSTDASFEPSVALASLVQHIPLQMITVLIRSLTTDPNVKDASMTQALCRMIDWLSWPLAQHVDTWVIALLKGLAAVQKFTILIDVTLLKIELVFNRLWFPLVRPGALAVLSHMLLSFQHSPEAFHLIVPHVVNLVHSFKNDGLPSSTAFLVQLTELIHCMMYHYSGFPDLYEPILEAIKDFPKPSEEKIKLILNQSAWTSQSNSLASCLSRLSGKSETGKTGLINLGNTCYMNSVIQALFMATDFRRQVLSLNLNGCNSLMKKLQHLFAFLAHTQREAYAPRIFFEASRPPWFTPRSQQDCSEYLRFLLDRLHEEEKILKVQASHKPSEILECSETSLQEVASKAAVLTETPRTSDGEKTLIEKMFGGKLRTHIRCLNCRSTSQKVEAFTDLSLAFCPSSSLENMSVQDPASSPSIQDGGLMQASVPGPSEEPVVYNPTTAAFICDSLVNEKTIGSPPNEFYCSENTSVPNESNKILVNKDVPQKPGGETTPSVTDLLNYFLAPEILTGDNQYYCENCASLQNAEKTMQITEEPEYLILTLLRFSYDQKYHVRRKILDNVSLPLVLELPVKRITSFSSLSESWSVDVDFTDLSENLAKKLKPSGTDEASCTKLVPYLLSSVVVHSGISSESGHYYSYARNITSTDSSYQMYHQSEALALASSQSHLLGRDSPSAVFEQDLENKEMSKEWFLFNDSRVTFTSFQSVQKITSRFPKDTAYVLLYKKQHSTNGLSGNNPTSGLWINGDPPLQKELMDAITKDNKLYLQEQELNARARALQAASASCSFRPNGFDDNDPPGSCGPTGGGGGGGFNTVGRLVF
Method in brief: as §1

USP39 = target: T3, USP39 (UniProt Q53GS9)
T3 sequence (whole entry): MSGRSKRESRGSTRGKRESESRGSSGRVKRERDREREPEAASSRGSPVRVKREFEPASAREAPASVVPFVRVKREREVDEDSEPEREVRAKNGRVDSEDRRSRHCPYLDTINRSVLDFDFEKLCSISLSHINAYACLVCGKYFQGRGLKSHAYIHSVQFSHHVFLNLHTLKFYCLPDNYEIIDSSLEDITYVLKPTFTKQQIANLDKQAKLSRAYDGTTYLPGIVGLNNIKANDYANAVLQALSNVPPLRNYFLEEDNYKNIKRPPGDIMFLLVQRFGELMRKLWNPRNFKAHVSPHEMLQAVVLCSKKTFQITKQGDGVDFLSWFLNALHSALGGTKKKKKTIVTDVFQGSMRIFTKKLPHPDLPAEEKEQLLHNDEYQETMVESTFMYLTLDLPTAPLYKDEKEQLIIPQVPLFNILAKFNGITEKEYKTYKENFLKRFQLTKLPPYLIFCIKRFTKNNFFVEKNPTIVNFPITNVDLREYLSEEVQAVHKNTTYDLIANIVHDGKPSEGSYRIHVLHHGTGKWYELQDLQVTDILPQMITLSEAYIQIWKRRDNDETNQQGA
Method in brief: as §1

USP4 = target: T4, USP4 (UniProt Q13107)
T4 sequence (whole entry): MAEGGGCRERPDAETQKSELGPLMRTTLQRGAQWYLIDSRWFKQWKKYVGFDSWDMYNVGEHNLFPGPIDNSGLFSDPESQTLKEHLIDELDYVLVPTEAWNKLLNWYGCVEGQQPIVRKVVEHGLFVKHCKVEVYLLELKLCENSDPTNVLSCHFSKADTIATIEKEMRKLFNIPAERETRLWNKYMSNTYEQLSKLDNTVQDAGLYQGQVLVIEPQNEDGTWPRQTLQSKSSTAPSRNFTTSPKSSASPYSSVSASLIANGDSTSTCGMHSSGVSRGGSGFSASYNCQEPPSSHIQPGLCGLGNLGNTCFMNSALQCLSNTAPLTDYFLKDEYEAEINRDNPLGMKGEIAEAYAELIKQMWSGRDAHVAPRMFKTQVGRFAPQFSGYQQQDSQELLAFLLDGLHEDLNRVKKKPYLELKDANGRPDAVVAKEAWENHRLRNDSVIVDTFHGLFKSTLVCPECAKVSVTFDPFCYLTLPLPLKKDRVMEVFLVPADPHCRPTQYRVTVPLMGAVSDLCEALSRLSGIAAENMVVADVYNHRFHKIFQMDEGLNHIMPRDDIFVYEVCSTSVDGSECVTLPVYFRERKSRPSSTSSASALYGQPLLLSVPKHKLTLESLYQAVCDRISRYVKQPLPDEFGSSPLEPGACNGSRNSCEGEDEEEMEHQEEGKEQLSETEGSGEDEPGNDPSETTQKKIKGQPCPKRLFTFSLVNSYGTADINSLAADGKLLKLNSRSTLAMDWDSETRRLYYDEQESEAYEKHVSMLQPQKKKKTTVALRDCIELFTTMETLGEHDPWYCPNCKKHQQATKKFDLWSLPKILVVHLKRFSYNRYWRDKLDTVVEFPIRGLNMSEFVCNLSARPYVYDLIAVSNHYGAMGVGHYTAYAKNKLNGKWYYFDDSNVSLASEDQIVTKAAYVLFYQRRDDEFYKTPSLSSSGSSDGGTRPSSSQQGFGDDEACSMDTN
Method in brief: as §1

Measured: log2 ratio of Biotin-Ahx-Ub-VS probe labelling

Sequence of USP34 (Q70CQ2 whole entry, the tested form may be a part): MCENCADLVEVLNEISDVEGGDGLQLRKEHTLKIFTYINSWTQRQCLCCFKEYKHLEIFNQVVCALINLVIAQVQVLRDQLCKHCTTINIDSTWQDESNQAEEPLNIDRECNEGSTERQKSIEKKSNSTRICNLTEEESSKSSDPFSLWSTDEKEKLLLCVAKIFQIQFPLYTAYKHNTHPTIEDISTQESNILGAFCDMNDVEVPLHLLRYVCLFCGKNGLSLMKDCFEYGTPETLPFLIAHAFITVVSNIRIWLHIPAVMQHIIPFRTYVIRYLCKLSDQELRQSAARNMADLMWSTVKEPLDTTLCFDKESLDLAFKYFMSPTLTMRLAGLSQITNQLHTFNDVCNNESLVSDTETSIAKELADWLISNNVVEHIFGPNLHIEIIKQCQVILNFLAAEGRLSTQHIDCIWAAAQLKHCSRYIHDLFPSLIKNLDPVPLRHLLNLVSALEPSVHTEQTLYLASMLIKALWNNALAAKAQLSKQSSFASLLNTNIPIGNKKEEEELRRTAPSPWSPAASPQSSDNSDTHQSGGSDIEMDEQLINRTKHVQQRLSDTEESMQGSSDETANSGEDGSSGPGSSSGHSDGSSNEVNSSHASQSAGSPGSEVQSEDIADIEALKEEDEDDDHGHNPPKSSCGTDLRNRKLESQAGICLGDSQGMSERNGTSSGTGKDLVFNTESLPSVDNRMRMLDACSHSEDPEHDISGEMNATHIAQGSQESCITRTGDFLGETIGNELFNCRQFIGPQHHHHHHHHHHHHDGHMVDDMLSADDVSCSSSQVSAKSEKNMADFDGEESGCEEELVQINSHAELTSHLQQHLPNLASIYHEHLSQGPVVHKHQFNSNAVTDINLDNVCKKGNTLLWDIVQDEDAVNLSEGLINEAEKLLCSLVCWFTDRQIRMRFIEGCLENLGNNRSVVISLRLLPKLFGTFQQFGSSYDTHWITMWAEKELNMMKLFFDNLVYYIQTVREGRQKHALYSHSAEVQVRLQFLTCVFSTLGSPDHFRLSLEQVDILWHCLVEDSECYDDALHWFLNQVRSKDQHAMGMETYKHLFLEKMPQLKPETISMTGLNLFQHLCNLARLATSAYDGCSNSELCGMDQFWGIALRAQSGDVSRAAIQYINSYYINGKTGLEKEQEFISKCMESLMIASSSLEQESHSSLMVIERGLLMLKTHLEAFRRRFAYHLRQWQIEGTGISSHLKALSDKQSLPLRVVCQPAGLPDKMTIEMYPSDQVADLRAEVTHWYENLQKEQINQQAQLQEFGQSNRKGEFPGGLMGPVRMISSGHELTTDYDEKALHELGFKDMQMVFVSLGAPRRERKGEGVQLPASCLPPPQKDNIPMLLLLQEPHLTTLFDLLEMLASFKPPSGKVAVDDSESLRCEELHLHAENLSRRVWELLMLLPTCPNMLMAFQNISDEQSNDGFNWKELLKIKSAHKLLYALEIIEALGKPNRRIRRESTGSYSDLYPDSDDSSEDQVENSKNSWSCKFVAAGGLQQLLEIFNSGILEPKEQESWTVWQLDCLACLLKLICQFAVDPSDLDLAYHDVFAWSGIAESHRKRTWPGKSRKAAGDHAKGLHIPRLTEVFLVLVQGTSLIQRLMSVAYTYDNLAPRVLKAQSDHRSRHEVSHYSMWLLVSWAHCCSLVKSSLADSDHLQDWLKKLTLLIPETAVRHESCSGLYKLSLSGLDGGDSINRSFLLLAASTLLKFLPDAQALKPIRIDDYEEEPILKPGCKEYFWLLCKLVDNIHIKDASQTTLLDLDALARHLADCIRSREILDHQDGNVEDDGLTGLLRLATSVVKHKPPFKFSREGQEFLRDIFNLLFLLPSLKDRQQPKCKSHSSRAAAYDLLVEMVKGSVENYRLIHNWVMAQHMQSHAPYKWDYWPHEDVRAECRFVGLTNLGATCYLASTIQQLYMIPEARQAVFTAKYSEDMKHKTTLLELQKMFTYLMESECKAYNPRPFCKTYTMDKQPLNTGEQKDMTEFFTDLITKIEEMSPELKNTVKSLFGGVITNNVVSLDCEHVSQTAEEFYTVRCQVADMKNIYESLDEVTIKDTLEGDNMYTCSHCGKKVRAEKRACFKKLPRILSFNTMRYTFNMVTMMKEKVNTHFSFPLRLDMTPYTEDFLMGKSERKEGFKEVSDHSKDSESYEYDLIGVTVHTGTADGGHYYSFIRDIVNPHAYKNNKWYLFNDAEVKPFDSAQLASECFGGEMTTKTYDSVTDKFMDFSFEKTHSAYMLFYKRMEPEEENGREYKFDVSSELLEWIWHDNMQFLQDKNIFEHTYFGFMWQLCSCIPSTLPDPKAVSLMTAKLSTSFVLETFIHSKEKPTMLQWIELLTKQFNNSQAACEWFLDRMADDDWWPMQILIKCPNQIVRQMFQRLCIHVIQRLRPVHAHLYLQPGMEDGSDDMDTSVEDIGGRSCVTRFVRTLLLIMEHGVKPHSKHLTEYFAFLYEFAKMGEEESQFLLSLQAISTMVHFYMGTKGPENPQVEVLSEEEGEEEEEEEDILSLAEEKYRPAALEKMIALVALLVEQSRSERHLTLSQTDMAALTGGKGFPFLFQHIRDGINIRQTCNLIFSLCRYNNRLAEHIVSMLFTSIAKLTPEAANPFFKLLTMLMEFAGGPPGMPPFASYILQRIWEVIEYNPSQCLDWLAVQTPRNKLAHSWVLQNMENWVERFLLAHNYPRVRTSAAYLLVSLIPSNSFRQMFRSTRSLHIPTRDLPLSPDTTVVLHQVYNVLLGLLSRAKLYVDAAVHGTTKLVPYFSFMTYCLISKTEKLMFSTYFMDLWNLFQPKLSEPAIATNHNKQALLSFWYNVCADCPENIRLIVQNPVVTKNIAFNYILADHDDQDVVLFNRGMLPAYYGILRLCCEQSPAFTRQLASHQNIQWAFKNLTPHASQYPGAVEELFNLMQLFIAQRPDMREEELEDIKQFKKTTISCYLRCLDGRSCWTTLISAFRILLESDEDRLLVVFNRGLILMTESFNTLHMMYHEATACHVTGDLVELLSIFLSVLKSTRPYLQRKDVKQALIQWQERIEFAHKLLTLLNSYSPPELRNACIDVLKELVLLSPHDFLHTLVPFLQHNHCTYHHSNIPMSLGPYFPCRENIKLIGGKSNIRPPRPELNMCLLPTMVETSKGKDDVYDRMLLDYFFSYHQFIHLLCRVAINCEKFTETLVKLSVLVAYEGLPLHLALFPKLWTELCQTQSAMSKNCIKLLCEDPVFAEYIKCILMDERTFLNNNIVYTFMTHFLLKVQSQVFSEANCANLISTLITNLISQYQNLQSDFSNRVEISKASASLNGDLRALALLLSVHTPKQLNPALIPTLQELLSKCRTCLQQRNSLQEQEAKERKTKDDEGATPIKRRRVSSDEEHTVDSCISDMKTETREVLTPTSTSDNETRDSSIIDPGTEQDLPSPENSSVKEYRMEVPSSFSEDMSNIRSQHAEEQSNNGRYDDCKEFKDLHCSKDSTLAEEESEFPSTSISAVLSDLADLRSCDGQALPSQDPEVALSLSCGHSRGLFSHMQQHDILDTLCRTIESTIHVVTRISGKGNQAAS

O=C(CCl)N1CCOC(CCc2ccccc2)C1 (stereo not given)
inactive: USP34 -0.338 | USP36 0.0399 | USP38 -0.227 | USP39 0.136 | USP4 -0.729
